# From the supplement of paper PMC6555819
# Legend:
# Experiment in all cases: PBM binding z-score (relative to random genomic background probes); higher = stronger binding; sequences stand for … in GC…GCGATTGACAGCGTAGAATGAAGG
# [1] = test system: FXR:RXRa (NR concentration 270 nM, RXRa partner concentration 90 nM)
# Summary of the method: (§1)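 Each nuclear receptor dimer, without ligand, was incubated for 1 h on custom Agilent 4×180K protein-binding microarrays. Binding was detected with antibodies against each partner (one per run), and scanned fluorescence was regression-normalized. The binding z-scores are referenced to random human genomic background probes.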
# [2] = test system: LXRa:RXRa (NR concentration 270 nM, RXRa partner concentration 90 nM)
# Summary of the method: as §1
# [3] = test system: LXRa homodimer (NR concentration 270 nM)
# Summary of the method: as §1
# [4] = test system: LXRb:RXRa (NR concentration 270 nM, RXRa partner concentration 90 nM)
# Summary of the method: as §1
# [5] = test system: LXRb homodimer (NR concentration 270 nM)
# Summary of the method: as §1
# [6] = test system: PPARa:RXRa (NR concentration 270 nM, RXRa partner concentration 90 nM)
# Summary of the method: as §1
# [7] = test system: PPARg:RXRa (NR concentration 180 nM, RXRa partner concentration 90 nM)
# Summary of the method: as §1
# [8] = test system: PPARg:RXRa 270nM:90nM, anti-RXR (NR concentration 270 nM, RXRa partner concentration 90 nM)
# Summary of the method: as §1
# [9] = test system: PPARg:RXRa 30nM:10nM, anti-RXR (NR concentration 30 nM, RXRa partner concentration 10 nM)
# Summary of the method: as §1
# [10] = test system: PPARg:RXRa 90nM:30nM, anti-RXR (NR concentration 90 nM, RXRa partner concentration 30 nM)
# Summary of the method: as §1
# [11] = test system: PPARg:RXRa DBDmut IVT, anti-RXR (DBD mutation: RXRa K156A/R161A, NR concentration 270 nM, RXRa partner concentration 90 nM)
# Summary of the method: as §1
# [12] = test system: PPARg:RXRa IVT, anti-PPARg (NR concentration 270 nM, RXRa partner concentration 90 nM)
# Summary of the method: as §1
# [13] = test system: PPARg DBDmut:RXRa IVT, anti-PPARg (DBD mutation: PPARg1 K132A/R137A, NR concentration 270 nM, RXRa partner concentration 90 nM)
# Summary of the method: as §1
# [14] = test system: PPARg DBDmut IVT, anti-PPARg (DBD mutation: PPARg1 K132A/R137A, NR concentration 270 nM)
# Summary of the method: as §1
# [15] = test system: PPARg homodimer (NR concentration 180 nM)
# Summary of the method: as §1
# [16] = test system: PXR:RXRa (NR concentration 270 nM, RXRa partner concentration 90 nM)
# Summary of the method: as §1
# [17] = test system: PXR homodimer (NR concentration 270 nM)
# Summary of the method: as §1
# [18] = test system: RARa:RXR (NR concentration 270 nM, RXRa partner concentration 90 nM)
# Summary of the method: as §1
# [19] = test system: RARa homodimer (NR concentration 270 nM)
# Summary of the method: as §1
# [20] = test system: RARb:RXRa (NR concentration 270 nM, RXRa partner concentration 90 nM)
# Summary of the method: as §1
Sequence,PBM binding z-score [1],PBM binding z-score [2],PBM binding z-score [3],PBM binding z-score [4],PBM binding z-score [5],PBM binding z-score [6],PBM binding z-score [7],PBM binding z-score [8],PBM binding z-score [9],PBM binding z-score [10],PBM binding z-score [11],PBM binding z-score [12],PBM binding z-score [13],PBM binding z-score [14],PBM binding z-score [15],PBM binding z-score [16],PBM binding z-score [17],PBM binding z-score [18],PBM binding z-score [19],PBM binding z-score [20]
TCTAGCAGGCTAGAGGGTCACTCAAGAGGTACGG,1.01,0.938,-0.529,0.868,-1.08,2.4,1.05,2,1.9,1.98,0.497,0.41,-0.174,-0.574,0.731,1.48,-0.354,2.02,-0.017,1.93
TCTTGTAGCTCAGCAGGTTAAGAAAGCTGGCCAA,-0.369,-0.138,-0.851,-0.1,-0.79,0.495,-0.935,0.729,1.58,1.27,0.777,-0.372,-0.853,-0.876,-0.753,-0.26,-0.524,-0.108,-1.11,-0.157
TCTAGTTTGTCAAAGGTCACACACTCGAAATGCG,6,5.79,5.08,5.68,2,6.11,8.39,8.19,7.6,8.39,2.53,4.9,1.7,3.34,4.88,5.82,1.78,6.66,2.78,4.98
GGAACGAGGGCAAAGTTGTTAGCATCTGTCGACG,0.763,0.635,-0.337,0.517,-0.419,2.61,3.61,4.82,2.96,4.84,3.85,3.57,0.128,-0.75,0.469,0.802,0.198,0.675,0.0341,2.31
CAAACTAGGTCAAAGGTCTAAGTCGAGCCAACCA,5.29,4.37,0.54,3.21,0.734,6.51,12,10,9.99,11.8,8.53,8.69,8.12,5.58,7.53,3.11,0.0192,4.84,0.718,3.91
ACAGACAGGTGAGTGAAGGTAACTCTGCTGGACG,0.466,0.168,-0.478,-0.2,-0.638,0.435,0.657,-0.0647,-0.0941,0.019,0.709,0.604,0.385,0.0284,-0.0621,-0.18,-0.457,0.173,-0.76,0.594
TCGAGCAGGTTACCAATGGGGCATTCAGCTTTCT,0.00101,1.37,-0.694,0.999,-1,0.887,-0.242,0.245,0.211,0.322,0.467,0.239,-1.51,-1.13,-0.591,0.0251,-0.765,0.475,-1.05,1.07
AGAATGAGGGCAATGAGTTGATAGCACGGGTGGC,0.728,0.505,-0.515,-0.0914,-0.286,1.91,1.79,1.42,0.0297,0.697,4.59,3.33,0.634,0.0242,0.0668,1.89,5.25,0.357,0.124,2.04
CGAACTAGGTCAGTGACAGGACAGTGAATAGTAA,1.32,0.944,-0.268,0.82,-0.44,3.47,5.73,4.86,1.66,4.11,7.42,7.6,2.57,0.828,0.785,0.605,0.0765,1.03,0.459,3.11
CCTAGTTGGTCTAGGTCACACACGCTATAGGTAC,1.54,1.66,1.3,1.68,0.465,2.18,1.42,1.53,0.318,0.958,2.17,3.05,0.258,0.48,2.14,1.4,0.764,2.1,1.82,2.63
AGAATGAGGTTATTATGATCAGGGAATTGCGGTC,1.62,1.46,0.202,1.16,0.134,2.71,1.93,1.96,0.795,1.48,3.67,2.89,1.32,0.834,0.53,1.11,0.371,1.34,0.69,1.24
TCCAGTTGGTCAAAGGTCACACACTCGAAATGCG,6.2,5.79,3.85,5.42,1.6,6.51,11,9.65,9.86,10.3,3.32,6.12,2.97,1.98,5.35,6.28,2.67,7.69,3.44,5.08
CGTCCAAGGTCAAGGTCAGTGAAAGAGACTCGAA,7.52,5.66,1.09,4.51,0.985,6.12,6.53,6.21,2.56,4.65,3.52,4.76,0.429,0.164,4.38,4.81,1.28,5.07,1.75,5.75
